PubChem BioAssay (EPA / NIEHS)
Results filed as inconclusive are left out. The source made the active and inactive calls. Rule for the calls, unless noted: active = hit-call score of the fitted dose curve at least 0.9, where 1 is the maximum; inactive = score below 0.9.

Experiments:
[1] = APR_HepG2_CellCycleArrest_1hr: Apredica 1-hour HepG2 Assay for Cell Cycle Arrest (AID 2282666); details: high-content imaging, actives raise or lower the signal
Outline: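 HepG2 cells exposed for 1 h to 0.39–200 uM compound (0.5% DMSO). Fixed, Hoechst-stained nuclei imaged by ArrayScan; DNA content quantified by Cell Cycle analysis; bidirectional fit against DMSO.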

[2] = ACEA_ER_80hr: ACEA Biosciences xCELLigence Real-Time Cell Analysis on Estrogen Receptor Agonism for Proliferation (AID 2282667; active = hit-call score of the fitted dose curve at least 0.9, where 1 is the maximum); details: T47D proliferation, impedance (xCELLigence), 80 h
Outline: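 Estrogen-driven proliferation is captured as electrode impedance in T47D cells 80 h after compound addition. Test articles ran at 8 concentrations, 1:4 dilutions from 100 uM final, in two replicate plates.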

[3] = APR_HepG2_MicrotubuleCSK_1hr: Apredica 1-hour HepG2 Assay for Microtubule CSK Stabilty (AID 2282669); details: HepG2 microtubule cytoskeleton imaging, actives raise or lower the signal
Outline: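 HepG2 cells exposed 1 h to 0.39–200 uM compound (0.5% DMSO, duplicates), then formaldehyde-fixed, permeabilized and immunostained for alpha-tubulin with Hoechst nuclei. Imaged by ArrayScan high-content analysis; bidirectional fit versus DMSO.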

[4] = APR_HepG2_p53Act_1hr: Apredica 1-hour HepG2 Assay for p53 Activation (AID 2282671); details: high-content imaging, actives raise or lower the signal
Outline: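 HepG2 cells treated 1 h with compound at 0.39–200 uM (10 concentrations, duplicate) in 0.5% DMSO. Formaldehyde-fixed, permeabilised cells immunostained for p53 with Hoechst 33342; high-content imaging, bidirectional fit versus DMSO.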

[5] = APR_HepG2_MitoticArrest_1hr: Apredica 1-hour HepG2 Assay for Mitotic Arrest (AID 2282672); details: high-content imaging, actives raise or lower the signal
Outline: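 HepG2 cells exposed 1 hr to compounds at 0.39–200 uM (0.5% v/v DMSO final), then fixed in 3.7% formaldehyde and immunostained for phospho-histone H3 with Hoechst 33342. Mitotic arrest scored by automated fluorescence imaging, fitted bidirectionally versus DMSO.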

[6] = APR_HepG2_MitoMass_1hr: Apredica 1-hour HepG2 Assay for Mitochondrial Mass (AID 2282674); details: high-content imaging, actives raise or lower the signal
Outline: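 HepG2 cells dosed 1 hr with 0.39-200 uM compound (0.5% DMSO), duplicate wells. Mitochondria stained with 250 nM MitoTracker Red CMXRos for 30 min before formaldehyde fixation, imaged at 20x by ArrayScan; bidirectional fit versus DMSO.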

[7] = APR_HepG2_MitoMembPot_1hr: Apredica 1-hour HepG2 Assay for Mitochondrial Membrane Potential (AID 2282675); details: imaging, actives raise or lower the signal
Outline: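 HepG2 cells dosed 1 hour with 0.39–200 uM compound in duplicate, 0.5% DMSO final. MitoTracker Red CMXRos (250 nM, 30 min) loaded before formaldehyde fixation; fluorescence quantified by high-content imaging, bidirectional fitting versus DMSO.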

[8] = APR_HepG2_P-H2AX_1hr: Apredica 1-hour HepG2 Assay for H2AX Phosphorylation (AID 2282673); details: high-content imaging, actives raise or lower the signal
Outline: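 HepG2 dosed 1 hr at 0.39-200 uM (0.5% DMSO final), duplicate. Fixed in 3.7% formaldehyde, Triton permeabilized, immunostained for phospho-histone H2A.x (1:200) with Hoechst 33342; ArrayScan 20x imaging, bidirectional fit vs DMSO.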

Measured: outcome

OC(c1ccc(Cl)cc1)(c1cncnc1)c1ccccc1Cl (configuration not stated)
not listed: [8]
inactive: all other assays above

CC1COC(Cn2cncn2)(c2ccc(Oc3ccc(Cl)cc3)cc2Cl)O1 (configuration not stated)
not listed: [8]
inactive: all other assays above

CCCCNC(=O)n1c(NC(=O)OC)nc2ccccc21
inactive: all assays above
